Laboratory results published in publication PMC11062922 (Nature Chemical Biology, 2023).
Like-named read-outs stand apart in the source and are kept apart here.

How the values were obtained:
NTRK1 = conditions: read-out: apparent Kd, n = 1
NUAK2 = conditions: read-out: apparent Kd, n = 1
[1] = compound concentrations:100 nM and 1000 nM (sheet 'Lestaurtinib' of Supplementary Table 1),run:Lestaurtinib_02765_R2,Plate:MR026
[2] = compound concentrations:100 nM and 1000 nM (sheet 'Lestaurtinib' of Supplementary Table 1),run:Lestaurtinib_02766_R2,Plate:MR027
[3] = compound concentrations:100 nM and 1000 nM (sheet 'Lestaurtinib' of Supplementary Table 1),run:Lestaurtinib_02768_R1,Plate:MR028
[4] = compound concentrations:100 nM and 1000 nM (sheet 'Lestaurtinib' of Supplementary Table 1),run:Lestaurtinib_02768_R2,Plate:MR028
[5] = compound concentrations:100 nM and 1000 nM (sheet 'Lestaurtinib' of Supplementary Table 1),run:Lestaurtinib_02795_R1,Plate:MR022
[6] = compound concentrations:100 nM and 1000 nM (sheet 'Lestaurtinib' of Supplementary Table 1),run:Lestaurtinib_02795_R2,Plate:MR022
[7] = compound concentrations:100 nM and 1000 nM (sheet 'Lestaurtinib' of Supplementary Table 1),run:Lestaurtinib_02802_R3,Plate:MR029
[8] = compound concentrations:100 nM and 1000 nM (sheet 'Lestaurtinib' of Supplementary Table 1),run:Lestaurtinib_02896_R2,Plate:MR030

Lestaurtinib
potency estimated from few doses (NTRK1; compound concentrations:100 nM and 1000 nM (sheet 'Lestaurtinib' of Supplementary Table 1),run:Lestaurtinib_02748_R2,Plate:MR024): 951 nM | potency estimated from few doses (NTRK1; compound concentrations:100 nM and 1000 nM (sheet 'Lestaurtinib' of Supplementary Table 1),run:Lestaurtinib_02752_R1,Plate:MR025): 2130 nM | potency estimated from few doses (NTRK1; [1]): 528 nM | potency estimated from few doses (NTRK1; [2]): 1650 nM | potency estimated from few doses (NTRK1; compound concentrations:100 nM and 1000 nM (sheet 'Lestaurtinib' of Supplementary Table 1),run:Lestaurtinib_02766_R3,Plate:MR027): 1440 nM | potency estimated from few doses (NTRK1; [3]): 628 nM | potency estimated from few doses (NTRK1; [4]): 897 nM | potency estimated from few doses (NTRK1; [5]): 852 nM | potency estimated from few doses (NTRK1; [6]): 1240 nM | potency estimated from few doses (NTRK1; compound concentrations:100 nM and 1000 nM (sheet 'Lestaurtinib' of Supplementary Table 1),run:Lestaurtinib_02802_R1,Plate:MR029): 896 nM | potency estimated from few doses (NTRK1; [7]): 943 nM | potency estimated from few doses (NTRK1; [8]): 935 nM | potency estimated from few doses (NTRK1; compound concentrations:100 nM and 1000 nM (sheet 'Lestaurtinib' of Supplementary Table 1),run:Lestaurtinib_03172_R1,Plate:MR031): 1440 nM | potency estimated from few doses (NTRK1; compound concentrations:100 nM and 1000 nM (sheet 'Lestaurtinib' of Supplementary Table 1),run:Lestaurtinib_03172_R2,Plate:MR031): 662 nM | potency estimated from few doses (NTRK1; compound concentrations:100 nM and 1000 nM (sheet 'Lestaurtinib' of Supplementary Table 1),run:Lestaurtinib_03260_R1,Plate:MR033): 898 nM | potency estimated from few doses (NTRK1; compound concentrations:100 nM and 1000 nM (sheet 'Lestaurtinib' of Supplementary Table 1),run:Lestaurtinib_03260_R2,Plate:MR033): 635 nM | potency estimated from few doses (NUAK2; compound concentrations:100 nM and 1000 nM (sheet 'Lestaurtinib' of Supplementary Table 1),run:Lestaurtinib_02339_R1,Plate:MR001): 489 nM | potency estimated from few doses (NUAK2; compound concentrations:100 nM and 1000 nM (sheet 'Lestaurtinib' of Supplementary Table 1),run:Lestaurtinib_02339_R2,Plate:MR001): 23.7 nM | potency estimated from few doses (NUAK2; compound concentrations:100 nM and 1000 nM (sheet 'Lestaurtinib' of Supplementary Table 1),run:Lestaurtinib_02339_R3,Plate:MR001): 373 nM | potency estimated from few doses (NUAK2; compound concentrations:100 nM and 1000 nM (sheet 'Lestaurtinib' of Supplementary Table 1),run:Lestaurtinib_02364_R3,Plate:MR002): 260 nM | potency estimated from few doses (NUAK2; compound concentrations:100 nM and 1000 nM (sheet 'Lestaurtinib' of Supplementary Table 1),run:Lestaurtinib_02367_R1,Plate:MR003): 873 nM | potency estimated from few doses (NUAK2; compound concentrations:100 nM and 1000 nM (sheet 'Lestaurtinib' of Supplementary Table 1),run:Lestaurtinib_02367_R2,Plate:MR003): 382 nM | potency estimated from few doses (NUAK2; compound concentrations:100 nM and 1000 nM (sheet 'Lestaurtinib' of Supplementary Table 1),run:Lestaurtinib_02381_R1,Plate:MR004): 394 nM | potency estimated from few doses (NUAK2; compound concentrations:100 nM and 1000 nM (sheet 'Lestaurtinib' of Supplementary Table 1),run:Lestaurtinib_02381_R2,Plate:MR004): 113 nM | potency estimated from few doses (NUAK2; compound concentrations:100 nM and 1000 nM (sheet 'Lestaurtinib' of Supplementary Table 1),run:Lestaurtinib_02407_R2,Plate:MR005): 70.6 nM | potency estimated from few doses (NUAK2; compound concentrations:100 nM and 1000 nM (sheet 'Lestaurtinib' of Supplementary Table 1),run:Lestaurtinib_02422_R1,Plate:MR006): 77.8 nM | potency estimated from few doses (NUAK2; compound concentrations:100 nM and 1000 nM (sheet 'Lestaurtinib' of Supplementary Table 1),run:Lestaurtinib_02422_R2,Plate:MR006): 44.9 nM | potency estimated from few doses (NUAK2; compound concentrations:100 nM and 1000 nM (sheet 'Lestaurtinib' of Supplementary Table 1),run:Lestaurtinib_02437_R1,Plate:MR007): 140 nM | potency estimated from few doses (NUAK2; compound concentrations:100 nM and 1000 nM (sheet 'Lestaurtinib' of Supplementary Table 1),run:Lestaurtinib_02438_R1,Plate:MR008): 22.1 nM | potency estimated from few doses (NUAK2; compound concentrations:100 nM and 1000 nM (sheet 'Lestaurtinib' of Supplementary Table 1),run:Lestaurtinib_02443_R1,Plate:MR009): 70 nM | potency estimated from few doses (NUAK2; compound concentrations:100 nM and 1000 nM (sheet 'Lestaurtinib' of Supplementary Table 1),run:Lestaurtinib_02443_R2,Plate:MR009): 75.5 nM | potency estimated from few doses (NUAK2; compound concentrations:100 nM and 1000 nM (sheet 'Lestaurtinib' of Supplementary Table 1),run:Lestaurtinib_02443_R3,Plate:MR009): 696 nM | potency estimated from few doses (NUAK2; compound concentrations:100 nM and 1000 nM (sheet 'Lestaurtinib' of Supplementary Table 1),run:Lestaurtinib_02473_R2,Plate:MR010): 100 nM | potency estimated from few doses (NUAK2; compound concentrations:100 nM and 1000 nM (sheet 'Lestaurtinib' of Supplementary Table 1),run:Lestaurtinib_02473_R3,Plate:MR010): 53.1 nM | potency estimated from few doses (NUAK2; compound concentrations:100 nM and 1000 nM (sheet 'Lestaurtinib' of Supplementary Table 1),run:Lestaurtinib_02482_R1,Plate:MR011): 165 nM | potency estimated from few doses (NUAK2; compound concentrations:100 nM and 1000 nM (sheet 'Lestaurtinib' of Supplementary Table 1),run:Lestaurtinib_02482_R2,Plate:MR011): 98 nM | potency estimated from few doses (NUAK2; compound concentrations:100 nM and 1000 nM (sheet 'Lestaurtinib' of Supplementary Table 1),run:Lestaurtinib_02482_R3,Plate:MR011): 133 nM | potency estimated from few doses (NUAK2; compound concentrations:100 nM and 1000 nM (sheet 'Lestaurtinib' of Supplementary Table 1),run:Lestaurtinib_02487_R1,Plate:MR012): 87.5 nM | potency estimated from few doses (NUAK2; compound concentrations:100 nM and 1000 nM (sheet 'Lestaurtinib' of Supplementary Table 1),run:Lestaurtinib_02487_R2,Plate:MR012): 208 nM | potency estimated from few doses (NUAK2; compound concentrations:100 nM and 1000 nM (sheet 'Lestaurtinib' of Supplementary Table 1),run:Lestaurtinib_02487_R3,Plate:MR012): 85.6 nM | potency estimated from few doses (NUAK2; compound concentrations:100 nM and 1000 nM (sheet 'Lestaurtinib' of Supplementary Table 1),run:Lestaurtinib_02496_R1,Plate:MR013): 931 nM | potency estimated from few doses (NUAK2; compound concentrations:100 nM and 1000 nM (sheet 'Lestaurtinib' of Supplementary Table 1),run:Lestaurtinib_02496_R3,Plate:MR013): 50.7 nM | potency estimated from few doses (NUAK2; compound concentrations:100 nM and 1000 nM (sheet 'Lestaurtinib' of Supplementary Table 1),run:Lestaurtinib_02566_R3,Plate:MR014): 517 nM | potency estimated from few doses (NUAK2; compound concentrations:100 nM and 1000 nM (sheet 'Lestaurtinib' of Supplementary Table 1),run:Lestaurtinib_02572_R1,Plate:MR015): 368 nM | potency estimated from few doses (NUAK2; compound concentrations:100 nM and 1000 nM (sheet 'Lestaurtinib' of Supplementary Table 1),run:Lestaurtinib_02572_R2,Plate:MR015): 96.7 nM | potency estimated from few doses (NUAK2; compound concentrations:100 nM and 1000 nM (sheet 'Lestaurtinib' of Supplementary Table 1),run:Lestaurtinib_02584_R1,Plate:MR017): 207 nM | potency estimated from few doses (NUAK2; compound concentrations:100 nM and 1000 nM (sheet 'Lestaurtinib' of Supplementary Table 1),run:Lestaurtinib_02584_R3,Plate:MR017): 259 nM | potency estimated from few doses (NUAK2; compound concentrations:100 nM and 1000 nM (sheet 'Lestaurtinib' of Supplementary Table 1),run:Lestaurtinib_02601_R3,Plate:MR018): 396 nM | potency estimated from few doses (NUAK2; compound concentrations:100 nM and 1000 nM (sheet 'Lestaurtinib' of Supplementary Table 1),run:Lestaurtinib_02606_R1,Plate:MR019): 140 nM | potency estimated from few doses (NUAK2; compound concentrations:100 nM and 1000 nM (sheet 'Lestaurtinib' of Supplementary Table 1),run:Lestaurtinib_02606_R2,Plate:MR019): 121 nM | potency estimated from few doses (NUAK2; compound concentrations:100 nM and 1000 nM (sheet 'Lestaurtinib' of Supplementary Table 1),run:Lestaurtinib_02606_R3,Plate:MR019): 154 nM | potency estimated from few doses (NUAK2; compound concentrations:100 nM and 1000 nM (sheet 'Lestaurtinib' of Supplementary Table 1),run:Lestaurtinib_02624_R1,Plate:MR020): 92.2 nM | potency estimated from few doses (NUAK2; compound concentrations:100 nM and 1000 nM (sheet 'Lestaurtinib' of Supplementary Table 1),run:Lestaurtinib_02624_R2,Plate:MR020): 93.3 nM | potency estimated from few doses (NUAK2; compound concentrations:100 nM and 1000 nM (sheet 'Lestaurtinib' of Supplementary Table 1),run:Lestaurtinib_02624_R3,Plate:MR020): 72.9 nM | potency estimated from few doses (NUAK2; compound concentrations:100 nM and 1000 nM (sheet 'Lestaurtinib' of Supplementary Table 1),run:Lestaurtinib_02741_R1,Plate:MR023): 140 nM | potency estimated from few doses (NUAK2; compound concentrations:100 nM and 1000 nM (sheet 'Lestaurtinib' of Supplementary Table 1),run:Lestaurtinib_02741_R2,Plate:MR023): 124 nM | potency estimated from few doses (NUAK2; compound concentrations:100 nM and 1000 nM (sheet 'Lestaurtinib' of Supplementary Table 1),run:Lestaurtinib_02741_R3,Plate:MR023): 115 nM | potency estimated from few doses (NUAK2; compound concentrations:100 nM and 1000 nM (sheet 'Lestaurtinib' of Supplementary Table 1),run:Lestaurtinib_02748_R3,Plate:MR024): 59.8 nM | potency estimated from few doses (NUAK2; compound concentrations:100 nM and 1000 nM (sheet 'Lestaurtinib' of Supplementary Table 1),run:Lestaurtinib_02752_R2,Plate:MR025): 68.5 nM | potency estimated from few doses (NUAK2; compound concentrations:100 nM and 1000 nM (sheet 'Lestaurtinib' of Supplementary Table 1),run:Lestaurtinib_02765_R1,Plate:MR026): 298 nM | potency estimated from few doses (NUAK2; [1]): 316 nM | potency estimated from few doses (NUAK2; compound concentrations:100 nM and 1000 nM (sheet 'Lestaurtinib' of Supplementary Table 1),run:Lestaurtinib_02765_R3,Plate:MR026): 88.4 nM | potency estimated from few doses (NUAK2; [2]): 58.5 nM | potency estimated from few doses (NUAK2; [3]): 89.9 nM | potency estimated from few doses (NUAK2; [4]): 66.1 nM | potency estimated from few doses (NUAK2; compound concentrations:100 nM and 1000 nM (sheet 'Lestaurtinib' of Supplementary Table 1),run:Lestaurtinib_02768_R3,Plate:MR028): 146 nM | potency estimated from few doses (NUAK2; [5]): 93.4 nM | potency estimated from few doses (NUAK2; [6]): 95.4 nM | potency estimated from few doses (NUAK2; compound concentrations:100 nM and 1000 nM (sheet 'Lestaurtinib' of Supplementary Table 1),run:Lestaurtinib_02795_R3,Plate:MR022): 154 nM | potency estimated from few doses (NUAK2; compound concentrations:100 nM and 1000 nM (sheet 'Lestaurtinib' of Supplementary Table 1),run:Lestaurtinib_02802_R2,Plate:MR029): 79.5 nM | potency estimated from few doses (NUAK2; [7]): 69.5 nM | potency estimated from few doses (NUAK2; compound concentrations:100 nM and 1000 nM (sheet 'Lestaurtinib' of Supplementary Table 1),run:Lestaurtinib_02896_R1,Plate:MR030): 90.1 nM | potency estimated from few doses (NUAK2; [8]): 130 nM
